Among the data in PubChem BioAssay (EPA / NIEHS) are outcome and AC50 values, retold here.

The source made the active and inactive calls. The calls were made as follows: active = hit-call score of the fitted dose curve at least 0.9, where 1 is the maximum; inactive = score below 0.9.

A word on the AC50: it is the concentration giving half of the maximal activity seen.

Read-out in test [1]: Human Leukocyte Antigen - DR isotype (HLADR), HLA-DRA (gene 3122)
Briefly: BSK_BE3C_HLADR: BioMAP Diversity Plus: BE3C Assay for Human Leukocyte Antigen - DR isotype (HLADR) Biomarker Activity (AID 2283032). To be noted: primary human bronchial epithelial cells; actives raise or lower the signal. The method, boiled down:
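Chemicals are dosed onto BE3C bronchial epithelial cultures of human origin and left 24 h. HLA-DR is then measured by ELISA, and the endpoint is fitted in both directions using DMSO as the activity baseline.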

Read-out in test [2]: Vascular cell adhesion molecule 1 (VCAM1), VCAM1 (gene 7412)
Briefly: BSK_4H_VCAM1: BioMAP Diversity Plus: 4H Assay for Vascular cell adhesion molecule 1 (VCAM1) Biomarker Activity (AID 2283033).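 As to outcome: cell-surface VCAM-1 protein measured by ELISA.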 To be noted: primary human endothelial cells (HUVEC); actives raise or lower the signal. The method, boiled down:
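Chemicals are added to primary human umbilical vein endothelial cells. After 24 h, VCAM-1 levels are measured by ELISA. Values come from bidirectional fitting referenced to DMSO.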

Read-out in test [3]: Interferon-gamma inducible Protein 10 (IP10), CXCL10 (gene 3627)
Briefly: BSK_BE3C_IP10: BioMAP Diversity Plus: BE3C Assay for Interferon-gamma inducible Protein 10 (IP10) Biomarker Activity (AID 2283034). The note with it: primary human bronchial epithelial cells; actives raise or lower the signal. The procedure, abridged:
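IP-10 quantified by ELISA serves as the endpoint. Cells: primary human bronchial epithelium, read 24 h after compound addition. Activity is derived by bidirectional fitting with DMSO as negative control.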

Read-out in test [4]: Monokine induced gamma interferon (MIG), CXCL9 (gene 4283)
The test can be described thus: BSK_BE3C_MIG: BioMAP Diversity Plus: BE3C Assay for Monokine induced gamma interferon (MIG) Biomarker Activity (AID 2283035).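 As to outcome: MIG protein measured by ELISA in BE3C cultures after 24 h of dosing.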 To be noted: primary human bronchial epithelial cells; actives raise or lower the signal. The procedure, abridged:
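Dose cells (human primary bronchial epithelial), incubate 24 h, quantify MIG by ELISA, then fit concentration–response in both directions relative to DMSO control.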

Read-out in test [5]: Transforming growth factor beta 1 (TGFb1), TGFB1 (gene 7040)
Briefly: BSK_BE3C_TGFb1: BioMAP Diversity Plus: BE3C Assay for Transforming growth factor beta 1 (TGFb1) Biomarker Activity (AID 2283036;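 also: TGF-b1 protein level measured by ELISA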). To be noted: primary human bronchial epithelial cells; actives raise or lower the signal. The method, boiled down: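 Bronchial epithelial primary cells are treated with test chemical, then TGF-b1 is quantified by ELISA after 24 hours. Values derive from bidirectional fitting against DMSO, with cytotoxicity checked by SRB staining in parallel cultures.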

Read-out in test [6]: Plasminogen activator inhibitor-1 (PAI1), SERPINE1 (gene 5054)
Briefly: BSK_BE3C_PAI1: BioMAP Diversity Plus: BE3C Assay for Plasminogen activator inhibitor-1 (PAI1) Biomarker Activity (AID 2283037). To be noted: primary human bronchial epithelial cells; actives raise or lower the signal. The method, boiled down: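 Values derive from bidirectional fitting against DMSO baseline of PAI-1 levels, measured by ELISA in human bronchial epithelial cells 24 h after compound addition.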

Read-out in test [7]: urokinase plasminogen activator (uPA), PLAU (gene 5328)
Briefly: BSK_BE3C_uPA: BioMAP Diversity Plus: BE3C Assay for urokinase plasminogen activator (uPA) Biomarker Activity (AID 2283038).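 Also: uPA protein level quantified by ELISA in cell cultures; uPA read one day after compound addition.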 To be noted: primary human bronchial epithelial cells; actives raise or lower the signal. The method, boiled down: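 Human primary bronchial epithelial cells were exposed to chemical for 24 h, then uPA levels were measured by ELISA. Responses were fitted bidirectionally against DMSO as negative control and baseline. Parallel SRB staining of total protein gauged overt cytotoxicity.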

Read-out in test [8]: Urokinase-type plasminogen activator receptor (uPAR), PLAUR (gene 5329)
Briefly: BSK_BE3C_uPAR: BioMAP Diversity Plus: BE3C Assay for Urokinase-type plasminogen activator receptor (uPAR) Biomarker Activity (AID 2283039).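 As to outcome: cells exposed to compound for one day before measurement.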 The note with it: primary human bronchial epithelial cells; actives raise or lower the signal. The method, boiled down:
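Steps: dose human primary bronchial epithelial cells, incubate 24 h, measure uPAR by ELISA, then fit gain- or loss-of-signal response bidirectionally relative to DMSO.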

Read-out in test [9]: Interleukin-6 (IL6), IL6 (gene 3569)
Briefly: BSK_CASM3C_IL6: BioMAP Diversity Plus: CASM3C Assay for Interleukin-6 (IL6) Biomarker Activity for (AID 2283040). To be noted: primary human coronary artery smooth muscle cells; actives raise or lower the signal.

Read-out in test [10]: Tissue plasminogen activator (tPA), PLAT (gene 5327)
Briefly: BSK_BE3C_tPA: BioMAP Diversity Plus: BE3C Assay for Tissue plasminogen activator (tPA) Biomarker Activity (AID 2283041).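 As to outcome: tPA level quantified by ELISA one day after compound addition.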 The note with it: primary human bronchial epithelial cells; actives raise or lower the signal. The procedure, abridged: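 Gain- or loss-of-signal in tPA, measured by ELISA, derived by bidirectional fitting against DMSO. Cells: human primary bronchial epithelial; read at 24 h after chemical dosing.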

For the compound `CC(C)N(Cc1ccccc1)C(=O)C(C)(C)C`, the outcome in test [1], in test [2], in [3], in test [4], in [5] and in test [6] was inactive. Besides, the outcome in test [7], in test [8], in test [9] and in [10] was inactive.

Regarding `[O-][Cl+]O`, the outcome in test [1], in test [2], in [3], in [4], in test [5] and in test [6] was inactive. Further, the outcome in test [7], in test [8], in test [9] and in test [10] was inactive.

In the case of `CCCCCOC(=O)c1ccccc1C(=O)OCCCCC`, the outcome in [1], in test [3], in test [4], in test [5], in test [6] and in test [7] was inactive. In addition, the outcome in [8], in [9] and in test [10] was inactive. For the same compound, the AC50 in [2] was 18.5 µM (active).

On to `CC(C)(C)OOC(=O)c1ccccc1`, for which the result in [1], in [3], in [4], in [5], in [6] and in test [7] was inactive. The result in test [8], in [9] and in test [10] was inactive.

`O=C(Nc1ccccc1)c1ccccc1I`: the outcome in test [1], in test [2], in test [3], in test [4], in test [5] and in [6] was inactive. In addition, the outcome in test [7], in [8], in test [9] and in test [10] was inactive.

`N#CC(Br)(Br)C(N)=O`: the result in test [1], in test [2], in test [3], in test [4], in test [5] and in test [6] was inactive. The outcome in test [7], in test [8], in test [9] and in [10] was inactive.

`CCCCCCCCOC(=O)c1ccc(C(=O)OCCCCCCCC)c(C(=O)OCCCCCCCC)c1`: the result in [1], in [3], in [4], in test [5], in test [6] and in test [7] was inactive. In addition, the outcome in test [8], in [9] and in test [10] was inactive.

`Oc1ccccc1Cl`: the outcome in test [1], in test [2], in test [3], in [4], in [5] and in test [6] was inactive. Moreover, the outcome in test [7], in [8], in test [9] and in [10] was inactive.

On to `CC(C)COC(=O)c1ccccc1C(=O)OCC(C)C`, for which the result in [1], in test [3], in test [4], in test [5], in test [6] and in [7] was inactive. Moreover, the result in test [8], in [9] and in test [10] was inactive.

Regarding `O=C1CCCO1`, the result in test [1], in [3], in test [4], in [5], in test [6] and in test [7] was inactive. The outcome in test [8], in [9] and in test [10] was inactive.

Turning to `Nc1ccc(Oc2ccc(N)cc2)cc1`, the result in [1], in test [3], in [4], in test [5], in [6] and in test [7] was inactive. The outcome in test [8], in test [9] and in test [10] was inactive.

Consider `OCCOCCO`, for which the result in test [1], in [3], in [4], in [5], in [6] and in test [7] was inactive. Also, the result in test [8], in [9] and in test [10] was inactive.

In the case of `c1ccc(NNc2ccccc2)cc1`, the result in [1], in test [3], in test [4], in [5], in test [6] and in test [7] was inactive. Also, the outcome in test [8], in [9] and in test [10] was inactive.

On to `CNC(=O)Oc1cccc2c1OC(C)(C)C2`, for which the result in test [1], in [2], in test [3], in test [4], in test [5] and in test [6] was inactive. The outcome in test [7], in test [8], in test [9] and in test [10] was inactive.

Take `OCCCBr`: the result in test [1], in [2], in test [3], in test [4], in test [5] and in test [6] was inactive. Moreover, the result in [7], in [8], in test [9] and in test [10] was inactive.

`Cc1ccc(N)cc1`: the outcome in [1], in test [3], in test [4], in test [5], in [6] and in test [7] was inactive. Further, the outcome in test [8], in [9] and in [10] was inactive.

In the case of `Cn1cc(-c2ccccc2)c(=O)c(-c2cccc(C(F)(F)F)c2)c1`, the result in [1], in [3], in [4], in test [5], in test [6] and in [7] was inactive. In addition, the outcome in [8], in test [9] and in test [10] was inactive.

Regarding `CCC(C)c1ccc(O)cc1` (stereo unspecified), the result in test [1], in test [3], in test [4], in test [5], in test [6] and in test [7] was inactive. The result in [8], in test [9] and in test [10] was inactive.

For the compound `Oc1ccc2ccc3cccc4ccc1c2c34`, the AC50 is 34.6 µM (active) in [1]; 31.3 µM (active) in test [3]; 31.2 µM (active) in [4]; 27.5 µM (active) in test [6]; 33 µM (active) in [8]; 36.1 µM (active) in test [10]. In addition, the result in test [7] and in test [9] was inactive.

On to `Cc1cccc(N)c1N`, for which the result in [1], in test [3], in test [4], in test [5], in test [6] and in [7] was inactive. The outcome in test [8], in test [9] and in test [10] was inactive.

For `c1ccc2c(c1)oc1ccccc12`, the outcome in test [1], in test [3], in test [4], in test [5], in test [6] and in test [7] was inactive. The result in [8], in test [9] and in test [10] was inactive.
